Source: PubChem BioAssay (National Center for Advancing Translational Sciences (NCATS))
DRD3 antagonist: D3 dopamine receptor (human) antagonism; AID 652054; 360,000 compounds, 2.5% hits; D3R cells, DiscoveRx beta-arrestin luminescence, antagonist mode; stronger effect = lower value; P35462; max response, negative = inhibition, %; in the data active = max response below about -50%; inconclusive = no clear call, values can overlap the other calls; note: % is set by controls: 0 for no effect and ±100 for the full control effect
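Cells expressing the human receptor were seeded at 1500 cells/well, incubated overnight at 37 degrees C in 5% CO2, then exposed to library compounds with dopamine controls for 90 minutes at 37 degrees C before luminescent detection.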
DRD3 agonist: D3 dopamine receptor (human) agonism; max activation, %; P35462; D3R DiscoveRx beta-arrestin cells, luminescence, 90 min; AID 652048; 410,000 compounds, 0.58% hits; in the data active = max activation above about 30%; note: 0% is about no effect
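Cells at 1500/well, incubated overnight, then treated with pinned compounds (dopamine as control) for 90 min at 37 degrees C. DiscoveRx reagent added for 30 - 60 minutes at room temperature; luminescence read.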
LDHA block: inhibitors of human lactate dehydrogenase A; P00338; 480,000 compounds, 0.15% hits; activity change, % (values are at about 110 or 230 µM); purified LDHA, NADH/diaphorase-resazurin fluorescence; stronger effect = lower value; in the data active = activity change below about -30%; inconclusive = mostly about -25% to -30%;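 note: plate controls were DMSO wells for no effect and wells without enzyme for full effect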
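Human LDH5 at 2 nM final in Tris HCl pH 7.4 with 0.06 mM NADH and 0.2 mM pyruvate, reacted 5 minutes at room temperature. Remaining NADH coupled via diaphorase/resazurin; resorufin fluorescence read at 0 and 20 minutes, normalized to enzyme-free and DMSO wells.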
PI5P4K alpha inh: blocks human PI5P4K alpha kinase activity; max response, %; AID 652105; P48426; 330,000 compounds, 1.2% hits; PI5P4Kalpha enzyme, ADP-Glo luminescence, 60 min; stronger effect = lower value; active = max response of -50% or lower; inconclusive = between -30% and -50%; inactive = -30% or higher; note: value at the top dose of about 77 µM; % is set by controls: 0 for no effect and ±100 for the full control effect
Target sequence (P48426 whole entry, looked up): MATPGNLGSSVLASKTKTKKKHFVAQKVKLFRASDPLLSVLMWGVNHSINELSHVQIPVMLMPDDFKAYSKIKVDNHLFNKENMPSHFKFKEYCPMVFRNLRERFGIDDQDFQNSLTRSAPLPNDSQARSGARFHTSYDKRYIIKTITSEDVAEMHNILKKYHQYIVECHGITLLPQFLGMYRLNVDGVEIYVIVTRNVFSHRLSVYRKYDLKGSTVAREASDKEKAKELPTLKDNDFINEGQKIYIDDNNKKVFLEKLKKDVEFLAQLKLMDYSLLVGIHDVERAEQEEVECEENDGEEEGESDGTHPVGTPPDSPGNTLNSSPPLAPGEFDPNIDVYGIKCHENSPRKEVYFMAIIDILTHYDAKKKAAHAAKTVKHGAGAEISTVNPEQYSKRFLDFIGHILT
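ADP-Glo luminescence end-point read after a 60 min room-temperature kinase reaction of PI5P4Kalpha plus substrate, initiated with ATP at 5 microM final. Buffer: 0.038 M HEPES pH 7.4, EGTA, 0.1% CHAPS, 5% DMSO.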
PI4K2A block: blocks human PI4K2A kinase activity; Q9BTU6; purified PI4K2A, ADP-Glo luminescence, 1 h; stronger effect = lower value; activity change, negative = inhibition, % at 76.9 µM; 420,000 compounds, 0.13% hits; in the data active = activity change below about -50%; inconclusive = mostly about -30% to -49%;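 note: -100% = wells without enzyme as full effect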
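ADP-Glo luminescence measured ADP generated by PI4K2A enzyme (4 ug/mL before mixing) with 1.2 mM PI substrate (pre-mix) and 300 microM ATP (pre-mix). Tris pH7.5 buffer with MgCl2, Triton X-100; 1 h reaction at ambient temperature.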
ADP-Glo counter: interferes with ADP-Glo detection without enzyme present. 1,100 tested, under 10 active. AID 743285. shares compounds with PI5P4K alpha inh. ADP-Glo detection counter-screen, luciferase luminescence, no enzyme. Potency, µM (highest dose often 76.9 µM), for the others: top-dose activity change, negative = inhibition, actives largely listed as inhibitors; active = well fitted curve in the direction sought with a large enough effect; inconclusive = small, poorly fitted or top-dose-only effect, or another doubt; inactive = no such curve, though single readings can be large or run the other way
Starred values were filed as active, the others as inactive; ? = inconclusive; . = no result shown. Most compounds without a hit are left out; they make up all but 3.3% or so of the library.

SMILES | DRD3 antagonist | DRD3 agonist | LDHA block | PI5P4K alpha inh | PI4K2A block | ADP-Glo counter
O=C1NN(c2ccccc2)C(=O)/C1=C\c1ccc2c(c1)OCO2 | -1 | 1 | -1 | 2 | -5 | .
CC(=O)Oc1ccc(C(=O)Nc2cccc(C(=O)c3ccc(C)c(C)c3)c2)cc1 | 10 | 4 | -4 | -57* | 0 | -7%
COC(=O)c1cc(NC(=O)c2ccccc2)c(=O)oc1C | 9 | 4 | -1 | 1 | -4 | .
CN1CCC(=NNC(=O)C(=O)NCCc2ccccc2)CC1 | . | . | 10 | . | . | .
NC(=O)c1c(NC(=O)c2cc3ccccc3o2)sc2c1CCC2 | 3 | 1 | -3 | -56* | -6 | -14%
COc1cccc(NC(=O)CN(C)C(=O)c2cc3c(s2)CCC3)c1 | 0 | 3 | -2 | -71* | -23 | -3%
Nc1nc(N)c2c(ccc3c2ccn3Cc2cccc([N+](=O)[O-])c2)n1 | 21 | 3 | -4 | -61* | 6 | 1%
O=C(NCCCCc1ccccc1)c1cccc(NC(=O)C2CC2)c1 | 4 | 5 | -9 | -53* | -5 | -1%
CC(C)(C)[C@H]1C=C(C(=O)N2CCOCC2)O[C@@H](OCc2ccc(CO)cc2)C1 | -52* | -35 | -9 | 0 | -1 | 3%
CC(C)c1ccc(CNc2nc(NCC3CC3)nc3ccsc23)cc1 | 27 | 10 | -8 | . | -1 | -4%
c1ccc(CNc2nc(NCC3CC3)nc3cc(-c4ccccc4)sc23)cc1 | 14 | -4 | -10 | . | 2 | -7%
O=S1(=O)c2ccc(N3CCSCC3)cc2Oc2ccccc2CN1Cc1cn(Cc2ccc(F)cc2)nn1 | . | . | . | . | -4 | .
CC(=O)Nc1cccc(C(C)NC(=O)Nc2ccc(Cl)cc2Cl)c1 (stereo not given) | . | . | 7 | . | . | .
COc1ccc(/C=C(/C#N)c2ccc(C(F)(F)F)cn2)cc1OC | . | . | 5 | . | . | .
CC1(C)Cc2c(c(N3CCOCC3)nc3sc(C(=O)Nc4cccc5ccccc45)c(N)c23)CO1 | . | . | 20 | . | . | .
O=C(COc1ccc2ccccc2c1)Nc1cccc(C(=O)Nc2ccccc2C(=O)O)c1 | 35 | -2 | -13 | -74* | 0 | 1%
O=C1/C(=C/c2ccccc2F)CSc2ccccc21 | . | . | -20 | . | . | .
Clc1ccc(-c2nnc(-c3ccco3)nc2N2CCCCC2)cc1 | 7 | -2 | 2 | -67* | 1 | -5%
CCOc1ccccc1-n1c(SCC(=O)Nc2ccccc2C(=O)O)nc2ccccc2c1=O | 120 | 22 | -2 | -58* | 2 | -6%
COCc1cc(N2CCCCC2)nc(-c2ccccc2)n1 | 8 | -3 | -1 | -74* | -11 | -4%
Nc1nc(Nc2ccccc2)sc1C(=O)c1ccccc1 | -3 | -6 | -2 | -65* | 3 | 4%
O=C(O)/C=C/c1ccc(Br)c(Cl)c1 | . | . | -2 | . | . | .
CCOc1ccc(C(=O)c2cc3ccc(O)cc3oc2=O)cc1 | -1 | 4 | -1 | -67* | -1 | 0%
CN(C)c1ccc(/C=C(\C#N)c2nc3ccccc3c(=O)[nH]2)cc1 | . | -11 | -5 | . | -2 | .
COc1ccc(C(=O)c2sc(Nc3ccccc3F)nc2N)cc1 | 1 | -4 | -13 | -81* | 0 | -1%
SMILES | DRD3 antagonist | DRD3 agonist | LDHA block | PI5P4K alpha inh | PI4K2A block | ADP-Glo counter
O=C(O)c1ccc(-n2nnnc2SCc2ccccc2F)cc1 | 5 | 3 | -11 | -7 | -3 | .
Cc1ccc(-c2nc3c(c(=O)[nH]c(=O)n3Cc3ccccc3)n2C)o1 | 12 | 1 | 0 | -68* | -22 | -9%
COc1ccc(S(=O)(=O)N(C(=O)c2ccco2)c2cc3sc(=O)oc3c3ccccc23)cc1 | -18 | -3 | 23 | -61* | -18 | -8%
Cc1ccc(NC(=O)Nc2nnc(C3CCCCC3)s2)cc1C | . | . | 3 | . | . | .
CC(=O)Nc1ccc(S(=O)(=O)Nc2nc3ccccc3nc2Nc2cccc(Cl)c2)cc1 | . | . | 1 | . | . | .
CCN(Cc1nc2ccccc2c(=O)[nH]1)C(=O)CNC(=O)c1ccc(C(F)(F)F)cc1 | . | . | 1 | . | . | .
Cc1cc(NC(=O)CSc2cn(CCNC(=O)c3ccccc3)c3ccccc23)no1 | 0 | 1 | -1 | -76* | -15 | 0%
CN(CCC#N)S(=O)(=O)c1ccc(Cl)cc1F | . | . | 5 | . | . | .
Cc1nc2ccccc2c(C(=O)NO)[n+]1[O-] | . | . | 10 | . | . | .
OCCCCSc1ccc(O)cc1 | . | . | 2 | . | . | .
O=C(CCc1nc(-c2ccsc2)no1)Nc1ccc(N2CCOCC2)cc1 | . | . | 37 | . | . | .
CC(NC(=O)C1CCN(C(=O)c2cccc3ccccc23)CC1)c1ccc(F)c(F)c1 (stereo not given) | . | . | 4 | . | . | .
Cc1nc(CSc2ccccc2C(=O)Nc2nc(-c3ccc(C)c(C)c3)cs2)no1 | . | . | -6 | . | . | .
Cc1nnc(SCC(=O)NC(=O)NCc2ccco2)n1Cc1ccccc1 | 8 | 8 | -7 | -52* | -23 | -2%
C=CCc1ccc(OCC(O)CN2CCCCC2)c(OC)c1 (stereo not given) | -17 | 1 | 4 | 0 | -5 | .
CCOC(=O)c1cccc(NC(=O)CN(C)S(=O)(=O)c2ccc(Br)s2)c1 | . | . | . | . | -3 | .
Oc1cc2c(cc1C(c1ccc(Cl)c(Cl)c1)N1CCCC1)OCO2 (stereo not given) | 6 | 7 | 27 | -74* | 1 | 5%
CCc1nc2sc3ccccc3c(=O)c2c(=O)n1Cc1ccco1 | -29 | 3 | 4 | -68* | ? | -5%
N#Cc1nc(C2CC2)oc1N1CCN(C(=O)c2ccc(F)cc2F)CC1 | . | . | -1 | . | . | .
O=C(NCCCN1CCC(Cc2ccccc2)CC1)C1CCN(S(=O)(=O)N2CCC3(CC2)OCCO3)CC1 | 7 | -5 | -5 | 0 | 3 | .
COc1ccc(-c2ocnc2C(=O)Nc2ccc(Br)cc2F)cc1 | . | . | -10 | . | . | .
CN(CC(=O)Nc1cccc(S(=O)(=O)N(C)C)c1)Cc1ccccc1 | 9 | -10 | -5 | 1 | 0 | .
Cc1ccc(-n2nnnc2CNC(=O)Nc2ccc3c(c2)OCO3)cc1 | . | . | 1 | . | . | .
CCC(C)n1c(SCc2nc3ccccc3o2)nc2ccccc2c1=O (stereo not given) | . | . | -1 | . | . | .
O=C(Nc1nccs1)c1cc(-c2ccco2)nc2ccccc12 | 6 | 8 | 0 | -86* | -28 | -11%
